Experimental findings from PubChem BioAssay are described below.

The test system of test [1] is PRMT1 (protein arginine N-methyltransferase 1). Description: PRMT1 binders on small-molecule microarrays, primary screen, biochemical, small-molecule microarray, 635 nm fluorescence (AID 1088).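 Also: binding of Prmt1 protein to compounds spotted on small-molecule microarray slides.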 The conditions noted are these: small-molecule microarray binding, higher = more signal.
The nature of test [2]: yeast growth modulation, basal conditions, primary screen, YJM789 clinical isolate, OD600, 24 h (AID 1089).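 Also: growth of clinical yeast isolate S. cerevisiae YJM 789 seeded 1000 cells per well; test concentration not given here.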 The note with it: S. cerevisiae YJM789 growth, higher = more signal, called active from +8 up or from −8 down.
Test [3] can be described thus: fission yeast growth modulation, primary screen, strain 972, OD600, 24 h, no modulator (AID 1090).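 Also: basal condition with compound alone and no growth modifier present; test concentration not given here.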 The note with it: S. pombe 972 growth, higher = more signal, called active from +8 up or from −8 down.
Test [4] is described as follows: S. cerevisiae growth modulation with rapamycin, primary screen, strain BY4716, OD600, 96 h (AID 1091). Also: test concentration not given here. The note with it: higher = more signal, called active from +8 up or from −8 down.
For test [5], the target named is Torsin-1A-interacting protein 2 (Homo sapiens) (UniProt Q8NFQ8). The test can be described thus: LULL1 binders on small-molecule microarray, primary screen, cell lysate, human LULL1 lysate, 635/667 nm fluorescence (AID 1092).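 Also: probe is lysate of COS7 cells overexpressing human LULL1; score merges per-feature 667 nm fluorescence with signal-to-noise.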 The conditions noted are these: hLULL1 lysate binding, 635 nm fluorescence, higher = more signal.
Chain of Torsin-1A-interacting protein 2 (Homo sapiens) (Q8NFQ8 whole entry, looked up): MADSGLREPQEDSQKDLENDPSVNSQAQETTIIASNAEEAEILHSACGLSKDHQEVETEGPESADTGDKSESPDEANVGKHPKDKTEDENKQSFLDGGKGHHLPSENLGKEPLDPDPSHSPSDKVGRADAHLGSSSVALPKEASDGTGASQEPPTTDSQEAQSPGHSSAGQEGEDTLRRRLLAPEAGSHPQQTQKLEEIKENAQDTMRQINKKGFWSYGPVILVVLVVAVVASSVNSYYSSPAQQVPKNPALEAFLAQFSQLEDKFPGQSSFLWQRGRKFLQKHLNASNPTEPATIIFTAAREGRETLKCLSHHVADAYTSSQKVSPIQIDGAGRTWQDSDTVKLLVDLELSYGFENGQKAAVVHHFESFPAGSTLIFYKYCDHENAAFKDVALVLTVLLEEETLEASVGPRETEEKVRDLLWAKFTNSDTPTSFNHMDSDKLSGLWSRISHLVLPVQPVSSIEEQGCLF
A short description of test [6]: E. coli growth modulation, two-sided OD650, primary screen, E. coli filamentation project, strain DRC41, 24 h (AID 1093).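 Also: MC1000 strain lacking acrAB efflux and sulA so SOS filamentation is blocked; test concentration not given here.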 The note with it: OD650, 24 h, higher = more signal, called active from +8 up or from −8 down.
Test [7] in a line: small-molecule microarray binders of probe aLefty2, primary screen, biochemical, biotinylated probe, 635/667 nm fluorescence (AID 1094).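 Also: score merges spot fluorescence near 667 nm with spot signal-to-noise ratio.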 The note with it: higher = more signal.
Test [8] has as its system Noggin (protein binding on small-molecule microarray). Description: Noggin binders on small-molecule microarray, primary screen, biochemical, 635/667 nm fluorescence (AID 1095).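 Also: score merges 667 nm feature fluorescence with signal to noise over triplicate slides.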 The note with it: 635 nm fluorescence, higher = more signal.
Test [9] concerns the target Neurogenic locus notch homolog protein 3 (Homo sapiens) (UniProt Q9UM47). Description: NOTCH3 binders on small-molecule microarray, primary screen, biochemical, 635/667 nm fluorescence (AID 1096). The note with it: NOTCH3 binding, 635 nm fluorescence, higher = more signal.
The nature of test [10]: small-molecule microarray binders of probe aEGFR, primary screen, biochemical, biotinylated probe, 635/667 nm fluorescence (AID 1097).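 Also: probe is a biotinylated anti-EGFR antibody binding compounds printed on slides; score combines fluorescence near 667 nm and signal to noise of each spot.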 The conditions noted are these: higher = more signal.
Test [11] relates to Plasmodium falciparum Sir2 (PF13_0152, Sir2A). The test can be described thus: pfSir2 binders on small-molecule microarrays, primary screen, biochemical, small-molecule microarray, 635 nm fluorescence (AID 1098).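 Also: score merges spot fluorescence intensity with its signal-to-noise ratio.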 The conditions noted are these: small-molecule microarray binding, fluorescence 635 nm; higher = more signal.
The nature of test [12]: small-molecule microarray binders of probe aDKK1, primary screen, biochemical, biotinylated probe, 635/667 nm fluorescence (AID 1099).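 Also: score merges 667nm spot fluorescence with signal to noise across triplicate slides; reference of the scale not given here.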 The conditions noted are these: higher = more signal.
Test [13] can be described thus: small-molecule microarray binders of probe aCHRDL2, primary screen, biochemical, biotinylated probe, 635/667 nm fluorescence (AID 1100). The note with it: higher = more signal.
A short description of test [14]: splicing luciferase reporter signal modulators, primary screen, spliceosome inhibition project, cell-based, HEK293, splice +/- reporter (AID 1101).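 Also: HEK293 cells carrying a splicing-competent luciferase reporter gene; test concentration not given here.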 The conditions noted are these: luminescence, 24 h, higher = more signal, called active from +8 up or from −8 down.
In test [15] the target is Fibroblast growth factor 10 (Homo sapiens) (UniProt O15520). The test can be described thus: FGF10 binders on small-molecule microarrays, primary screen, biochemical, small-molecule microarray, 635 nm fluorescence (AID 1102). The note with it: FGF10 binding, fluorescence 635 nm, higher = more signal.
Chain of Fibroblast growth factor 10 (Homo sapiens) (O15520 whole entry, looked up): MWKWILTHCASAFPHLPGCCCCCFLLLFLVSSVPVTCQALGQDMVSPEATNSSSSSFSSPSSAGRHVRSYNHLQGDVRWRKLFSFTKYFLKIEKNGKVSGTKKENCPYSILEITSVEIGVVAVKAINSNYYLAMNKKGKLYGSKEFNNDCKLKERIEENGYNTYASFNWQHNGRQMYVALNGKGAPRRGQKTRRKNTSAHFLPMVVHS
Test [16] deals with glycogen synthase kinase-3 (GSK3A per assay name; protocol says GSK3B). The test can be described thus: GSK3 binders on small-molecule microarrays, primary screen, biochemical, small-molecule microarray, 635 nm fluorescence, GSK3A (AID 1103). Also: the record names both GSK3A and GSK3B. The conditions noted are these: small-molecule microarray binding, fluorescence 635 nm; higher = more signal.
Test [17] has as its target Epidermal growth factor receptor (Homo sapiens) (UniProt P00533). Description: EGFR binders on small-molecule microarrays, primary screen, biochemical, small-molecule microarray, 635 nm fluorescence (AID 1104).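 Also: score merges 667 nm emission intensity with spot signal to noise over triplicate slides.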 The conditions noted are these: EGFR binding, higher = more signal.
Test [18] has as its target Follistatin-related protein 3 (Homo sapiens) (UniProt O95633). The test can be described thus: FSTL3 binders on small-molecule microarrays, primary screen, biochemical, small-molecule microarray, 635 nm fluorescence (AID 1105).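 Also: score merges emission near 667 nm and signal to noise per printed spot across three slides.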 The conditions noted are these: FSTL3 binding, higher = more signal.
The target of test [19] is Dickkopf-related protein 1 (Homo sapiens) (UniProt O94907). The test can be described thus: DKK1 binders on small-molecule microarrays, primary screen, biochemical, small-molecule microarray, 635 nm fluorescence scan (AID 1106).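 Also: score merges emission near 667 nm with signal to noise over three replicate slides.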 The note with it: DKK1 binding, higher = more signal.
Chain of Dickkopf-related protein 1 (Homo sapiens) (O94907 whole entry, looked up): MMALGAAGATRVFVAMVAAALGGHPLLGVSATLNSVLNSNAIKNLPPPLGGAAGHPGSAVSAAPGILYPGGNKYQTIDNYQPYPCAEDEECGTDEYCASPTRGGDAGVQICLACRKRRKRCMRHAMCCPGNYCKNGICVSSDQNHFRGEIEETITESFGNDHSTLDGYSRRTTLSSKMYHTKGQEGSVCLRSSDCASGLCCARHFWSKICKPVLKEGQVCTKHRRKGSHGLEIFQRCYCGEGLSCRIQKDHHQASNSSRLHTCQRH
Test [20] relates to Inhibin beta A chain (activin A). The test can be described thus: INHBA (activin A) binders on microarrays, primary screen, biochemical, small-molecule microarray, 635 nm fluorescence scan (AID 1107).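 Also: mouse activin A protein probed at 4.33 µg/mL on printed slides; score merges bound-protein fluorescence near 667 nm with spot signal-to-noise.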 The conditions noted are these: small-molecule microarray binding, higher = more signal.

Active and inactive are the calls of the source.

Chain of Follistatin-related protein 3 (Homo sapiens) (O95633 whole entry, looked up): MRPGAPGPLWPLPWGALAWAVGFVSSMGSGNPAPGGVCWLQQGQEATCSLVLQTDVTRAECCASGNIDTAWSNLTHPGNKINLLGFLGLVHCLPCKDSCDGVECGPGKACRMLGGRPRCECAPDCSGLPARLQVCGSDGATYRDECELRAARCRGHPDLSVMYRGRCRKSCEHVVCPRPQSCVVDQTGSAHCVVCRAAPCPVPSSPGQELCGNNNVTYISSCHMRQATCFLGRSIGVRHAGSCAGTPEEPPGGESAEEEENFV
Chain of Neurogenic locus notch homolog protein 3 (Homo sapiens) (Q9UM47 whole entry, looked up): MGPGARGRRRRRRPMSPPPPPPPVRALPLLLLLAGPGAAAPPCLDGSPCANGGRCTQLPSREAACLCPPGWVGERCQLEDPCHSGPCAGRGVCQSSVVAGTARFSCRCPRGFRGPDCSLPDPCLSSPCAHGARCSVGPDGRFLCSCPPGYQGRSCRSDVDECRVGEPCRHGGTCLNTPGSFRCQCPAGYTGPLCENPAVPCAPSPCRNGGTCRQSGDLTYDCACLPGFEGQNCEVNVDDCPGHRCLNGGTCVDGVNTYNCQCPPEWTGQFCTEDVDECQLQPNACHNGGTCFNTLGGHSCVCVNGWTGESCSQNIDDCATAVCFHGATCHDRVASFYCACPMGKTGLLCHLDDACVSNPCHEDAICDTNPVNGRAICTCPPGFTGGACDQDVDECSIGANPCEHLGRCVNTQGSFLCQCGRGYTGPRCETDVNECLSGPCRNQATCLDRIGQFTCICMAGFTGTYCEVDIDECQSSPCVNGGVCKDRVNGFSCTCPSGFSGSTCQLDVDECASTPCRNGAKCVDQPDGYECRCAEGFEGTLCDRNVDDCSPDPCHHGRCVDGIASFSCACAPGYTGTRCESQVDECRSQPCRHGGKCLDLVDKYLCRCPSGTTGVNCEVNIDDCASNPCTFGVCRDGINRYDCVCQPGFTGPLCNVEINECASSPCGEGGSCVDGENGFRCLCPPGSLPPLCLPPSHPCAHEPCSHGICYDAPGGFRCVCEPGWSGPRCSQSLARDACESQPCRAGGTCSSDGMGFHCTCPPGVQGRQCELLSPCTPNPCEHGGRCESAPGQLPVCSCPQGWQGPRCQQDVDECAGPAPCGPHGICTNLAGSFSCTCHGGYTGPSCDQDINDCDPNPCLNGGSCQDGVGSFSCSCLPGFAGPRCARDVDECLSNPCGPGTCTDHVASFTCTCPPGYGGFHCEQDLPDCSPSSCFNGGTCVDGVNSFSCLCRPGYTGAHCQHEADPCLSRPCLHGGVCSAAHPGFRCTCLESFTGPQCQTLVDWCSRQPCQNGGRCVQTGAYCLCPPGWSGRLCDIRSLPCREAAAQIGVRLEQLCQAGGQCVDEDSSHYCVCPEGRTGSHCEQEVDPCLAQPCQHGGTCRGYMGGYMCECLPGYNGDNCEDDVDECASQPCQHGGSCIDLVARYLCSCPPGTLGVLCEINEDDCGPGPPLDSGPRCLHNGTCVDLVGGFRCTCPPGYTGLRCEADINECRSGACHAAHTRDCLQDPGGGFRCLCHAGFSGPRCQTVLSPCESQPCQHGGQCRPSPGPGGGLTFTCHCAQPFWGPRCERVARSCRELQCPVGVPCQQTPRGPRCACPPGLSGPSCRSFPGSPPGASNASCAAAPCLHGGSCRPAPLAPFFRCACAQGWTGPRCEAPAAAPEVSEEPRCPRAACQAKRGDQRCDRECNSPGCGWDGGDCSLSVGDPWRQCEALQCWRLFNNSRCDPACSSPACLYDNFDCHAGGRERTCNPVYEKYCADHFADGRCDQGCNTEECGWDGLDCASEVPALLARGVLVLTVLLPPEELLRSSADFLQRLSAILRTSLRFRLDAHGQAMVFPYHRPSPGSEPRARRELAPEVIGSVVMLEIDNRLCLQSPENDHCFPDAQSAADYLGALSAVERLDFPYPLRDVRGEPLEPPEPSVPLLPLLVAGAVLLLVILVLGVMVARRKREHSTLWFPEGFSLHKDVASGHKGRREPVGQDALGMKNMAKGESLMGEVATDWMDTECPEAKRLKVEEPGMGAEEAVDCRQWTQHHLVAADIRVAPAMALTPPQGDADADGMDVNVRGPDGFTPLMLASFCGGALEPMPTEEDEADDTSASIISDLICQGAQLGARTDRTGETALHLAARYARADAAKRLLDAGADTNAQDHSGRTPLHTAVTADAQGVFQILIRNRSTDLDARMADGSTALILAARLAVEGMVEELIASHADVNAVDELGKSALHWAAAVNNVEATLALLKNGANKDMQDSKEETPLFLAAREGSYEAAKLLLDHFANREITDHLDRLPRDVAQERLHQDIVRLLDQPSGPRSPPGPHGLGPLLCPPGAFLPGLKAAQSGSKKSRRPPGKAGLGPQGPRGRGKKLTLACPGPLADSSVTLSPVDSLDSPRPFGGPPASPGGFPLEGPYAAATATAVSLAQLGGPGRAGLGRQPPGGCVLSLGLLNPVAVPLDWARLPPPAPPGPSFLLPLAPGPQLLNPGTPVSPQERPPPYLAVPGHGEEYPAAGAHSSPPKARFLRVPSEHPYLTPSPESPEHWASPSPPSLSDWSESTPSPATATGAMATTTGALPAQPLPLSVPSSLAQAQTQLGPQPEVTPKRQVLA
Chain of Epidermal growth factor receptor (Homo sapiens) (P00533 whole entry, looked up): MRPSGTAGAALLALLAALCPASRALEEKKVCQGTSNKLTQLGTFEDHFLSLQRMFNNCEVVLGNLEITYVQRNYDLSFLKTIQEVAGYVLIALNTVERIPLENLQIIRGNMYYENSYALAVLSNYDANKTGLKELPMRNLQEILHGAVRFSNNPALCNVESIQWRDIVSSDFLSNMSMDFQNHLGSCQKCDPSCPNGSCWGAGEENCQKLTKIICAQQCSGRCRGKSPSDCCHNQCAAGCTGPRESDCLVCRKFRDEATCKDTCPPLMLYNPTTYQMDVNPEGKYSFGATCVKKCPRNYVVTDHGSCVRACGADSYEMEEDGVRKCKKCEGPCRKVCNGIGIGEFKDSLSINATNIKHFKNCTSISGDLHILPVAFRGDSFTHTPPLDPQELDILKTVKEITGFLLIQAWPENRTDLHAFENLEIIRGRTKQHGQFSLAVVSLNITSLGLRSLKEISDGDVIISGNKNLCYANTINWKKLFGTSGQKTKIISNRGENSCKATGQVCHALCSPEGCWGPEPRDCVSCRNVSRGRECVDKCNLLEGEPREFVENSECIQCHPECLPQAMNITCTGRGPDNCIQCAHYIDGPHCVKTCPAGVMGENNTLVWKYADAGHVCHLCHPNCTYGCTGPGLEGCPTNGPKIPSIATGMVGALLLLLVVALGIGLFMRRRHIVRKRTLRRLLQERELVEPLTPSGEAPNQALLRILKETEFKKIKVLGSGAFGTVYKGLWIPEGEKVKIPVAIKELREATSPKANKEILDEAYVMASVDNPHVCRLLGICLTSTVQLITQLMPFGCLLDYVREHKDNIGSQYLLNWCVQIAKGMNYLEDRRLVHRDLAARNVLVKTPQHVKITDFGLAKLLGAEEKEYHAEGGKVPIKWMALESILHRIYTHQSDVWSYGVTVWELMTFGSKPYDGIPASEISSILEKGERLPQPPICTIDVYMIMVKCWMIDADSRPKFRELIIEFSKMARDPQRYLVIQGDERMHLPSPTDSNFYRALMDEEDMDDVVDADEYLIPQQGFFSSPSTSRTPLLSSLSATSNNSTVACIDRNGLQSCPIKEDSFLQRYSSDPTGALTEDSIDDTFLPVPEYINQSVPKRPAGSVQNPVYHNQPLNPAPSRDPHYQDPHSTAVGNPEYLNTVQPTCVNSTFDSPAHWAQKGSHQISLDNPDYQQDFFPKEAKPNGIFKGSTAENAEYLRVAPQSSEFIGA

With `Cc1ccc(C(C)CC(O)C2C=CC3C(=O)NC(=O)C3N2Nc2ccccn2)o1` (stereo not given), the composite z-score in test [1] was 1.09; in test [5] it was 1.94; in test [7], -0.0225; in test [8] it was 0.312; in test [9], -0.233; in [10], -0.0302. For the same compound, the composite z-score in test [11] is 1.22; in [12], 0.182; in [13], -0.0866; in test [15] it was 0.228; in [16], 0.309; in test [17] it was 0.401. In addition, the values for the composite z-score in test [18], in [19] and in test [20] were 0.506, 0.906 and 1.25, respectively. For the same compound, the z-score in test [2] was 0.633 (inactive); in test [3], 0.0293 (inactive); in [4], 0.124 (inactive); in test [6] it was 0.504 (inactive); in [14], 0.802 (inactive).
For `COc1cc(NN2C(C(O)c3ccccc3)C=CC3C(=O)N(c4ccccc4)C(=O)C32)cc(OC)c1OC` (stereo not given), the composite z-score came out at 1.34 in [1]; 3.5 in [5]; 0.17 in test [7]; 0.833 in test [8]; 1.03 in test [9]; 0.016 in test [10]. In addition, the composite z-score in test [11] turned out to be 1.53; in test [12] it was 0.256; in test [13], 0.862; in test [15], 1.28; in test [16], 1.14; in test [17], 0.257. In addition, the composite z-score in test [18] was found to be 1.47; in [19] it was 0.0142; in test [20], 0.706. The z-score in test [2] is 0.694 (inactive); in test [3], -0.933 (inactive); in [4], 0.126 (inactive); in test [6], -0.288 (inactive); in [14], -0.412 (inactive).
Turning to `CN(C)CCCCCCNC(=O)[C@@H]1C[C@@H]2C(=O)NCC(=O)N2[C@@H]1c1cccc(OCCO)c1`, the composite z-score was found to be 1.53 in [1]; 3.07 in test [5]; 0.164 in test [7]; 1.17 in test [8]; 1.03 in [9]; 0.0225 in [10]. Further, the composite z-score was 1.39 in [11]; 0.156 in [12]; -0.0688 in test [13]; 1.34 in [15]; 1.36 in [16]; 0.654 in [17]. Also, the composite z-score in test [18] came to 1.48; in test [19], 1.28; in [20] it was 0.433. Besides, the z-score in test [2] is 0.116 (inactive); in [3], -0.192 (inactive); in test [4], 0.191 (inactive); in test [6], 0.121 (inactive); in test [14], 0.0236 (inactive).
For the compound `CCN(CC)c1ccc(N2CC=CC34O[C@@H]5/C=C\CCC(C)OC(=O)C5[C@H]3C(=O)N(CCCCCCO)[C@@H]4C2=O)cc1` (stereo not given in full), the composite z-score in test [1] is -0.661; in [5], 0.989; in [7], -0.204; in [8], -0.668; in test [9], -0.318; in [10], -0.21. For the same compound, the composite z-score was 0.586 in test [11]; -0.331 in [12]; 0.0224 in test [13]; -0.0455 in [15]; -0.624 in [16]; -0.782 in [17]. The composite z-score is -0.622 in test [18], -0.471 in test [19] and 1.04 in test [20]. In addition, the z-score in test [2] is -0.13 (inactive); in [3], -0.147 (inactive); in test [4], 0.252 (inactive); in [6], 0.477 (inactive); in [14] it was 0.449 (inactive).
`CC(=O)N1Cc2ccccc2C[C@@]2(N=C(c3ccc(OCCCO)cc3)O[C@H]2c2ccccc2)C1=O`: the composite z-score in [1] turned out to be 1.53; in test [5], 3.32; in test [7], 0.215; in test [8], 1.47; in test [9], 1.11; in [10], 0.107. In addition, the composite z-score in [11] was 1.54; in test [12] it was 0.927; in test [13] it was 0.82; in test [15], 1.16; in test [16], 1.09; in test [17] it was 0.361. In addition, the composite z-score in [18] turned out to be 1.19; in test [19] it was 0.653; in test [20] it was 1.03. The z-score in test [2] is -3.56 (inactive); in test [3], -3.68 (inactive); in test [4], 17.1 (active); in test [6], 1.5 (inactive); in test [14], -2.97 (inactive).
